This passage reports growth inhibition results from PubChem BioAssay (NCI).

Molecules are shown by their SMILES. “And” between values parts separate entries of the source, which are not always exact repeats. Equal entries are not always repeated. About 79,000 compounds went through this panel and 15% of them were active in at least one assay; those are over-represented in the sample as a whole. More than one record can exist for a structure, and the calls need not agree. The source made the active and inactive calls. Cut-off read from the data, not from the text of the source: active = growth inhibition above about 70%; inactive = the rest.

The first assay in a line: NCI Yeast Anticancer Drug Screen. Data for the bub3 strain (AID 167). The settings on record: S. cerevisiae bub3 mutant strain, at 50.0 µM, stronger effect = higher value. Put shortly:
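Growth of a checkpoint-deficient yeast mutant is measured after compound exposure. Values represent inhibition relative to vehicle.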
On to `O=C(Nc1ccccc1)C(Cl)(Cl)Cl`, for which the growth inhibition was -9.8% (inactive). On the same count and under the same terms, as for `O=[N+]([O-])c1cccc2c([N+](=O)[O-])cccc12`, the figure is -0.7% (inactive); as for `O=C(O)CCCNSc1ccccc1[N+](=O)[O-]`, 68.4% (inactive). In the case of `NC(=Nc1ccccc1)N/N=C/c1c[nH]c2ccccc12`, the growth inhibition was -7.15% (inactive). The same measure, in the same setting: in the case of `C1=C/CCC2NC2C/C=C/CCC/1` (centres undefined) it was -22.8% (inactive); in that of `C=C(C)C1(CC)C(=O)NC(=O)N(C)C1=O` (centres undefined), 3.65% (inactive) and 1.5% (inactive). For the compound `CC(C)(C)C1=CC(=C(P(=O)(O)O)P(=O)(O)O)C=C(C(C)(C)C)C1=O`, the growth inhibition was -47.8% (inactive). The same measure, in the same setting: in the case of `CCCNP(=S)(NCCC)NCCC` it was 0% (inactive); in that of `OCCN=Cc1ccccc1O.OCCN=Cc1ccccc1O.[Ni]`, 12.8% (inactive). Turning to `O=c1c2cc(Br)ccc2[nH]c(=S)n1-c1ccc(Br)cc1`, the growth inhibition is 35.5% (inactive).

Turning to `O=Cc1ccccc1O`, the growth inhibition is -6.05% (inactive). Still for that read-out and setting: as for `COc1cc(CC(C)N)ccc1O` (centres undefined), the figure is 21.6% (inactive); as for `CCC1(CC(C)(C)Cl)C(=O)NC(=O)NC1=O`, 3.45% (inactive); as for `CC1(Cl)CC2C(CC1Sc1nnnn1-c1ccccc1)C2(C)C` (centres undefined), -18.4% (inactive). Same read-out and setting: as for `COC(=O)C1(C(=O)OC)Cc2ccc(C)cc2C2=C1C(=O)c1ccccc1C2=O`, the figure is -3.4% (inactive). Still for that read-out and setting: in the case of `O=[N+]([O-])c1cc(C2CCCCC2)c(O)c([N+](=O)[O-])c1` it was 21.2% (inactive) and 81.8% (active); in that of `C=C(C)C1(CC(C)C)C(=O)NC(=O)NC1=O`, -14.8% (inactive) and 8.15% (inactive). For the compound `CC(=O)[O-].Cn1ccnc1CNCc1nccn1C.[Cu+2].[O-][Cl+3]([O-])([O-])[O-]`, the growth inhibition is -1.4% (inactive). The same measure, in the same setting: as for `CC(=O)OC1CCC2(C)C3CCC4(C)C(c5ccc(=O)oc5)CC5OC54C3CCC2(O)C1` (centres undefined), the figure is -2.2% (inactive). Still for that read-out and setting: in the case of `C[CH2][Sn]([CH2]C)([O]c1cccccc1=O)[O]c1cccccc1=O` it was 7.8% (inactive). With `O=C(CS(=O)(=O)O)Nc1ccccc1`, the growth inhibition is 17.1% (inactive). The same measure, in the same setting: as for `O=C1CCP(c2ccccc2)(c2ccccc2)(c2ccccc2)O1`, the figure is 14.3% (inactive); as for `O=C(NC(=S)N1CC1)c1ccccc1`, -26.4% (inactive); as for `CCC[CH2][Sn]([CH3])([CH3])[CH2]CC[N+](C)(C)C`, 10.8% (inactive).

The nature of a further assay: NCI Yeast Anticancer Drug Screen. Data for the mlh1 rad18 strain (AID 175). The settings on record: S. cerevisiae mlh1 rad18 strain growth inhibition; at 50.0 µM; stronger effect = higher value. In outline: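 Vehicle-treated cultures served as the reference for growth inhibition in a yeast strain carrying DNA damage repair alterations exposed to each compound.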
In the case of `CN(N=O)c1ccc([N+](=O)[O-])cc1`, the growth inhibition was 28.1% (inactive).

Regarding `C1=CC(N2CCOCC2)CC1` (centres undefined), the growth inhibition was 2.25% (inactive). Still for that read-out and setting: in the case of `CC1=CC(C)=Nc2ccc(C)cc2N1` it was 22.2% (inactive); in that of `CC[C@@]1(O)C(=O)OCc2c1cc1n(c2=O)Cc2c-1nc1ccccc1c2C=Nc1ccccc1N[C@@H]1c2cc3c(cc2[C@@H](c2cc(OC)c(O)c(OC)c2)[C@H]2C(=O)OC[C@@H]21)OCO3`, 39.6% (inactive) and 85.8% (active). Regarding `O=[N+]([O-])c1ccc(Cl)c([N+](=O)[O-])c1`, the growth inhibition is 99.2% (active). Same read-out and setting: as for `NC1=NC(=O)C(c2ccccc2)(c2ccccc2)O1`, the figure is -4.15% (inactive); as for `c1ccc2c(c1)sc1sc3ccccc3[n+]12`, -23.4% (inactive); as for `O=C(c1ccc([N+](=O)[O-])cc1)C1NC1c1ccccc1` (centres undefined), -15.7% (inactive). The same measure, in the same setting: as for `COC(=O)c1ccc(C=C(C#N)C#N)cc1`, the figure is -21% (inactive). In the case of `CP(O)(=S)C1CCCCC1` (centres undefined) (tested in a mixture with another compound), the growth inhibition is 13.8% (inactive).

In the case of `CC(C)CC(NC(=O)C(Cc1ccccc1)NC(=O)CNC(=O)CNC(=O)C(N)Cc1ccc(O)cc1)C(=O)O` (centres undefined), the growth inhibition is -11.2% (inactive). Still for that read-out and setting: in the case of `CC(C(=O)O)C(Br)C(=O)O` (centres undefined) it was 9.7% (inactive); in that of `Cc1cccc[c]1[Sb](=[O])([OH])[OH]`, -2.7% (inactive); in that of `CCN(CC)C(=O)N1CC2CCC(C1)N2C`, -10.2% (inactive). Still for that read-out and setting: in the case of `S=c1sc(-c2ccc(Cl)cc2)c[se]1` it was -5.05% (inactive); in that of `Oc1ccc(C=NCC2CCCC[N-]2)c(O)c1.Oc1ccc(C=NCC2CCCC[N-]2)c(O)c1.[Ni+2]` (centres undefined), -8.4% (inactive). On the same count and under the same terms, as for `O=C(Nc1ccccc1)C(Cl)(Cl)Cl`, the figure is 19.8% (inactive); as for `O=[N+]([O-])c1cccc2c([N+](=O)[O-])cccc12`, 0.05% (inactive); as for `O=C(O)CCCNSc1ccccc1[N+](=O)[O-]`, 72% (active). Consider `NC(=Nc1ccccc1)N/N=C/c1c[nH]c2ccccc12`, for which the growth inhibition was -50% (inactive). Same read-out and setting: as for `C1=C/CCC2NC2C/C=C/CCC/1` (centres undefined), the figure is -19.6% (inactive); as for `C=C(C)C1(CC)C(=O)NC(=O)N(C)C1=O` (centres undefined), -7.95% (inactive) and -13.1% (inactive). As for `CC(C)(C)C1=CC(=C(P(=O)(O)O)P(=O)(O)O)C=C(C(C)(C)C)C1=O`, the growth inhibition was -34.5% (inactive). The same measure, in the same setting: as for `CCCNP(=S)(NCCC)NCCC`, the figure is 22% (inactive); as for `OCCN=Cc1ccccc1O.OCCN=Cc1ccccc1O.[Ni]`, 18.4% (inactive). Take `O=c1c2cc(Br)ccc2[nH]c(=S)n1-c1ccc(Br)cc1`: the growth inhibition is 12.2% (inactive).

Turning to `O=Cc1ccccc1O`, the growth inhibition was 5.6% (inactive).

As to `COc1cc(CC(C)N)ccc1O` (centres undefined), the growth inhibition was -18.4% (inactive). Still for that read-out and setting: as for `CCC1(CC(C)(C)Cl)C(=O)NC(=O)NC1=O`, the figure is -20% (inactive).

Regarding `CC1(Cl)CC2C(CC1Sc1nnnn1-c1ccccc1)C2(C)C` (centres undefined), the growth inhibition is -7.2% (inactive). On the same count and under the same terms, as for `COC(=O)C1(C(=O)OC)Cc2ccc(C)cc2C2=C1C(=O)c1ccccc1C2=O`, the figure is 7.85% (inactive); as for `O=[N+]([O-])c1cc(C2CCCCC2)c(O)c([N+](=O)[O-])c1`, 26.4% (inactive) and 86.3% (active). On the same count and under the same terms, as for `C=C(C)C1(CC(C)C)C(=O)NC(=O)NC1=O`, the figure is -5.9% (inactive) and -4.3% (inactive); as for `CC(=O)[O-].Cn1ccnc1CNCc1nccn1C.[Cu+2].[O-][Cl+3]([O-])([O-])[O-]`, 5.25% (inactive); as for `CC(=O)OC1CCC2(C)C3CCC4(C)C(c5ccc(=O)oc5)CC5OC54C3CCC2(O)C1` (centres undefined), 2.3% (inactive).

In the case of `C[CH2][Sn]([CH2]C)([O]c1cccccc1=O)[O]c1cccccc1=O`, the growth inhibition is 52.5% (inactive). Same read-out and setting: as for `O=C(CS(=O)(=O)O)Nc1ccccc1`, the figure is 22.2% (inactive). On the same count and under the same terms, as for `O=C1CCP(c2ccccc2)(c2ccccc2)(c2ccccc2)O1`, the figure is 7% (inactive).

For `O=C(NC(=S)N1CC1)c1ccccc1`, the growth inhibition was -36.3% (inactive). As for `CCC[CH2][Sn]([CH3])([CH3])[CH2]CC[N+](C)(C)C`, the growth inhibition was 13.5% (inactive).
